Laboratory results published in PubChem BioAssay AID1578 (Sanford-Burnham Center for Chemical Genomics, 2009).
Screen size: about 290,000 compounds; about 3,000 (1%) were called active. Only a selection was taken, and actives are over-represented in it overall. Unmarked numbers belong to inactive results. No stated cut-off is given here; in the data, active means inhibition mostly above about 36% (no sharp cut-off); inactive means mostly below about 34%.

Experiment: inhibition of NOD1-driven NF-kB reporter – cell-based, luminescence, uHTS, primary screen (AID 1578);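 further: HEK-293T reporter cells stimulated with the NOD1 agonist gamma-tri-DAP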
Conditions: NOD1-driven NF-kB luciferase reporter cells, at 4 µM, stronger effect = higher value

Compound | inhibition
CCC(=O)Nc1ccc(Cl)c(NC(=O)c2cccc(OC)c2)c1 | -28.2%
CCOC(=O)c1sc(NC(=O)c2cccc(S(=O)(=O)N3CCc4ccccc43)c2)c(C#N)c1C | 79.7% (active)
CCC(C(=O)O)N1C(=O)C2CCCCC2C1=O (stereo not given) | 4.4%
COc1ccc(/C=C/C(=O)O/N=C(\N)c2cccnc2)cc1OC | -10%
Cc1ccc(N2CCC(N3CCN(C4CCCCC4)C(CCO)C3)CC2)cc1 (stereo not given) | -17.5%
C=C1CCC[C@]2(C)C[C@H]3OC(=O)C(CN4CC(C)OC(C)C4)[C@H]3C[C@@H]12 (stereo not given in full) | -4.7%
O=c1c2ccccc2cnn1Cc1ccc(Br)cc1F | -29.7%
CCOc1ccc2c(c1)C(C)=CC(C)(C)N2S(=O)(=O)c1ccc(NC(C)=O)cc1 | 74.1% (active)
O=C(NCCOc1ccccc1)C1CCC(=O)N(CCCN2CCOCC2)C1 (stereo not given) | -28.6%
CCc1nc2ccccc2c(C(=O)OCC(=O)Nc2ccc(S(=O)(=O)N3CCOCC3)cc2)c1C | -22%
CCOC(=O)C(=Cc1cn(C)c2ccc(S(=O)(=O)N(C)C)cc12)C(=O)OCC | 29.1%
O=C(Nc1ccccc1C(=O)Nc1cccnc1)c1ccccc1 | -11.8%
O=C(Nc1ccccc1Br)c1ccccc1-c1ccccc1 | -10.7%
CC(C)N(C)Cc1nnnn1CC(=O)N(C)Cc1cccc(Cl)c1 | -14.1%
Cc1cc(C(=O)COc2ccc3ccc(=O)oc3c2)c(C)n1Cc1cccs1 | 22.1%
CCn1cc([N+](=O)[O-])c(C(=O)N2N=C(c3ccc4ccccc4c3)CC2c2ccccc2O)n1 (stereo not given) | -40.2%
O=C(O)c1ccc(N2C(=O)/C(=C/C=C/c3ccccc3)SC2=S)cc1 | -13.7%
CCS(=O)(=O)CCSc1nc2ccccc2s1 | -2.7%
COc1cc(/C=C/CO)cc(OC)c1OC/C=C(\C)CCC=C(C)C | 0.8%
CCC(=O)c1c(OCc2ccccc2)ccc2c(C)cc(=O)oc12 | 3.9%
O=C(Oc1ccccc1C(=O)Nc1ccccc1)c1ccc(Br)c([N+](=O)[O-])c1 | -30.7%
Cc1cccc(/C=C/C(=O)c2ccc(NC3=NCCCS3)cc2)c1 | 32.1%
O=C(c1ccc2c3c(cccc13)CC2)C1CCCN(C(=O)c2ccc[n+]([O-])c2)C1 (stereo not given) | 10.8%
COc1ccc(-c2[nH]c(-c3ccccc3)nc2SCC(=O)Nc2nccs2)cc1 | 82.4% (active)

Compound | inhibition
Cc1ccc(C(=O)N(CC#N)CC#N)cc1C | -16.5%
C=CCNc1nnnc2c1sc1nc(N3CCOCC3)c3c(c12)CCCC3 | -1.1%
CCOc1cc(/C=C(/NC(C)=O)C(=O)O)cc(Cl)c1OCc1cccc(Br)c1 | -9.8%
Cc1c(Cl)cccc1NC(=O)Nc1ccccc1C(N)=O | -30%
Nn1cnnc1N/N=C/c1cc(Br)cc(Br)c1O | 82.4% (active)
COc1ccc([N+](=O)[O-])cc1N(CC(=O)NCC1CCCO1)S(C)(=O)=O (stereo not given) | -19.1%
Cc1ccc(NC(=O)CCCc2nc3ccccc3s2)c(O)c1 | -33.8%
CCOC(=O)c1[nH]c(C)c(CN(CCc2ccc(OC)c(OC)c2)C(=O)CCCC(=O)O)c1C | -27.8%
COc1ccc(/C=N/Nc2nncn2N)cc1Br | -19.1%
CCNC(=O)Cc1c(OC)ccc2cc(Br)ccc12 | -58.1%
CC(C)Cn1c(SCC(=O)N2CCCc3ccccc32)nc2ccccc2c1=O | -2.1%
O=C(C#Cc1cccc([N+](=O)[O-])c1)c1ccccc1 | 55.8%
O=C(O)CCCN1C(=O)/C(=C\c2ccco2)SC1=S | -3.5%
COc1ccc2nc(N3CCCCC3)c(C#N)cc2c1 | -123%
COc1cccc(C(=O)C2CCCN(C(=O)CCC3=NNC(=O)CC3)C2)c1 (stereo not given) | -14.9%
COc1ccc(C(=O)Nn2c(SCC(=O)NC3CCCCC3)nc3ccccc3c2=O)cc1 | 88% (active)
CC(C)n1c(O)c(N=NC(=O)CNC(=O)c2cccnc2)c2ccccc21 | -19.7%
CCOc1ccc2nc(SCC#N)c(C#N)cc2c1 | 68.2% (active)
CCOC(=O)NC(=O)/C(N=Nc1cc(C)cc(C)c1)=C(\C)O | -20.5%
COc1ccc(Nc2nc(C)nc3c2nnn3Cc2ccccc2)cc1OC | 0%
CCN1CCN(Cc2ccc(NC(=O)c3ccc(C)c(NC(=O)c4ccc5n[nH]nc5c4)c3)cc2C(F)(F)F)CC1 | -1.3%
O=CN1CCN(C(=O)c2ccc(-c3nc4ccccc4s3)s2)CC1 | -25.6%
COc1ccc(CCNC(=O)c2oc3ccc(OC)cc3c2C)cc1 | -13.3%
COc1ccc(/C=N/NC(=O)Nc2nonc2N)cc1 | -31.2%

Compound | inhibition
COc1ccc(CNc2cccc3[nH]c(C(F)(F)F)nc23)cc1 | 6%
O=C1c2ccccc2C(=O)C2OC12 (stereo not given) | 70.9% (active)
COc1ccc(OC)c(S(=O)(=O)N/N=C\c2c[nH]c3ccccc23)c1 | 30.3%
NC(=O)C(C(=O)/C=C/c1ccc(Cl)cc1)=C1SCCS1 | 60.5% (active)
CC(=O)Nc1ccc(NC(=O)Cc2ccc(-c3ccccc3)cc2)cc1 | -16.2%
CN(C(=O)Nc1ccc(Cl)cc1)c1c2c(nn1C)CCCC2 | -14.8%
CC(C)(C)N1C(=O)[C@H]2[C@@H](c3ccc(Br)cc3)N3C(=O)N(c4cccc(Br)c4)C(=O)[C@@]3(Cc3ccccc3)[C@H]2C1=O | -11.7%
COc1cc2ncnc(Nc3cccc(Cl)c3)c2cc1OC | 45.3% (active)
C=CCn1c(SCc2nc3cc(C(F)(F)F)ccc3c(=O)[nH]2)nc2sc(CC)cc2c1=O | -9.3%
Cc1cc(C)nc(N(C#N)S(=O)(=O)c2ccccc2)n1 | 9.1%
Cc1noc(C)c1CSc1cc(C)c2ccccc2n1 | -32.2%
Nc1cc(=O)[nH]c(SCc2ccccc2Cl)n1 | -3.2%
Cc1ccc(-c2nn(C)c(=O)c3ccccc23)cc1CNC(=O)Cn1nc(-c2ccccc2)c2ccccc2c1=O | 12.8%
CCCCCCCC(=O)N/N=C(\C)c1cccnc1 | 7.8%
CNc1ccc(Cl)nn1 | -42.7%
Cn1c(O)c(N=NC(=O)CNC(=O)/C=C/c2ccccc2)c2ccccc21 | 24.3%
Cc1ccc(-n2[nH]c(=O)c3cccnc32)cc1 | 4.2%
CCCCCn1c(C)c2c(OCC)cccc(=O)c2c1C | -1%
Cc1ccc(C(=O)N2CCN3C(=O)c4ccccc4C23c2ccc(Cl)cc2)cc1 (stereo not given) | -52.7%
Cc1cccc2nc(CSc3nc4[nH]ncc4c(=O)n3-c3cccc(Cl)c3)cc(=O)n12 | 75.3% (active)
CCOC(=O)/C=C/C(=O)OCC(=O)NC(c1ccccc1)c1ccccc1 | 25.7%
COc1ccc2[nH]c(=O)c(CN(Cc3cccnc3)C(=S)NCC3CCCO3)cc2c1 (stereo not given) | -30.3%
COc1ccc(-c2csc(N3CCN(c4cc(C)nc5ccccc45)CC3)n2)cc1OC | 54.5% (active)
COc1ccc(Sc2ccc(/C=C3\C(=O)NN(c4ccccc4)C3=O)o2)cc1 | -2.5%

Compound | inhibition
O=C(O)CCc1cc(I)c(Oc2ccc(O)c(I)c2)c(I)c1 | 51.7% (active)
COc1ccc(C(=O)N/C(=C/c2cccs2)c2nc3ccccc3[nH]2)cc1OC | -5.7%
Cc1nnc(N/N=C/C(C)c2ccccc2)[nH]c1=O (stereo not given) | -10%
Cc1cc(OCC(=O)NCCN2CCOCC2)cc(C)c1Br | -62.5%
CCN(CC)c1ccc(C(=O)n2cnc3ccccc32)cc1 | 38.7% (active)
COc1ccc(-n2nc3c(c2NC(=O)CCCl)CSC3)cc1 | 1.9%
Brc1ccccc1-n1nnc(-c2nccs2)n1 | -44.7%
CCCn1nnnc1SCC(=O)N1CCCc2ccccc21 | -20%
C/C(=N\NC(=O)c1ccc(COc2ccccc2)cc1)c1ccncc1 | -26.5%
O=C(Nc1cc2ccccc2oc1=O)c1ccccc1 | 22.4%
O=C(NNS(=O)(=O)c1ccc(F)cc1)C1CC(c2cccnc2)=NO1 (stereo not given) | 51% (active)
CCNC(=S)Nc1ccc(N(c2ccccc2)C(C)C)cc1 | -9.8%
CC(=O)N1[C@H](Cc2ccccc2)C=C[C@]1(C)C(=O)NCCN1CCOCC1 | 22.4%
CCCCC(CCCC)=N/N=C/c1c(O)n(CC)c2cc(C3=NNC(=O)CC3)ccc12 | -49.6%
CCCCOCCCNC(=O)C1c2ccccc2Oc2ccccc21 | -0.9%
COc1ccc(C(=O)N/N=C/c2ccc(OC)c(COc3ccccc3)c2)cc1 | 3.5%
CC(Nc1nc(-c2ccccc2F)nc2ccccc12)c1ccccc1 (stereo not given) | -6.1%
COc1cccc(C(=O)N2CCC(n3nccc3NC(=O)CCOc3ccccc3)CC2)c1 | -25.4%
NC(=O)c1nnn(-c2ccccc2)c1N | -28.7%
CN1CCN(C(=S)c2cn(Cc3ccccc3F)c3ccccc23)CC1 | -13.6%
S=C(Nc1ccccc1)N1CCN(c2ccccn2)CC1 | -29.8%
O=C(O)c1ccc(NS(=O)(=O)c2cccc(C(=O)Nc3ccc(Br)cc3)c2)cc1 | -13.1%
COc1cc(Br)c(CC(=O)O)cc1OC | 4%
